According to PubChem BioAssay (NCATS):
Records with an inconclusive call do not appear. Active and inactive are the calls of the source. Unless noted, calls come from the whole dose curve; as a rule, active = well fitted curve in the direction sought with a large enough effect; inconclusive = small, poorly fitted or top-dose-only effect, or another doubt; inactive = no such curve, though single readings can be large; an effect the other way counts as inactive or inconclusive.

Columns and labels:
[1] = target: DNA repair nuclease/redox regulator APEX1 (Homo sapiens) (UniProt P27695); assay: qHTS Validation Assay for Inhibitors of the Human Apurinic/apyrimidinic Endonuclease 1 (APE1) (AID 1705;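 note: TAMRA fluorescence gain over two minutes as APE1 cuts a quenched THF abasic duplex; series mostly up to about 57 µM; % is set by controls: 0 for no effect and ±100 for the full control effect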)
Sequence of DNA repair nuclease/redox regulator APEX1 (Homo sapiens) (P27695 whole entry, looked up): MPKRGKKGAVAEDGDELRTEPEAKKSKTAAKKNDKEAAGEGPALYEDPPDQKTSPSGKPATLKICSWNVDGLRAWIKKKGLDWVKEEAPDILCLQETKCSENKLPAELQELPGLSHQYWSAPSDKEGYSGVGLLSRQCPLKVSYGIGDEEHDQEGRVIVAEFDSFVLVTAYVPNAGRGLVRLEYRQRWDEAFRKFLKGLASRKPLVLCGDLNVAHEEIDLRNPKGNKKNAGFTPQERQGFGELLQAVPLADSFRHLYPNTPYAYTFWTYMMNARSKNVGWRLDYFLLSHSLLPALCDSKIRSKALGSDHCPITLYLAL
In short: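 qHTS, 1536-well. APE1 + cpd 15 min RT → 50 nM TAMRA/BHQ-2 THF-abasic dsDNA substrate → kinetic fluorescence, 3 reads/60 s; delta(read3−read1) = reaction progress. No-enzyme buffer = negative control.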

[2] = Counterscreen for APE1 Inhibitors: Fluorescent Dye Displacement Validation Assay (AID 1707);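 note: plate controls were ThO with dsDNA and no compound for no effect and ThO without dsDNA for full effect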
In short: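 Thiazole Orange displacement from dsDNA: 250 nM ThO with 50 nM TAMRA-labelled abasic-site (tetrahydrofuran) duplex in 50 mM Tris-HCl pH7.5, 50mM NaCl, 2 mM MgCl2, 0.01% Tween-20. Loss of endpoint fluorescence (ex 480 nm, em 540 nm) flags DNA binders.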

[3] = qHTS for differential inhibitors of proliferation of Plasmodium falciparum line 7G8 (AID 1815);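 note: potency is the fitted concentration of half-maximal effect; parasite growth measured after three days of incubation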
[4] = qHTS for differential inhibitors of proliferation of Plasmodium falciparum line GB4 (AID 1816); conditions: Potency: Plasmodium falciparum GB4 proliferation inhibition;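 note: potency is the fitted concentration of half-maximal effect; parasite growth measured after 72 h incubation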
[5] = qHTS for differential inhibitors of proliferation of Plasmodium falciparum line 3D7 (AID 1876); note: potency is the fitted concentration of half-maximal effect
[6] = qHTS for differential inhibitors of proliferation of Plasmodium falciparum line W2 (AID 1883); conditions: Potency: Plasmodium falciparum W2 proliferation inhibition;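 note: potency is the fitted concentration of half-maximal effect; parasites grown with compound for 72 h before lysis and staining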
[7] = qHTS Assay for Modulators of Human Peripheral Myelin Protein 22 (PMP22) Expression/Activity (AID 1967; active = well fitted curve in the direction sought with a large enough effect in the signal ratio; the % refers to the signal ratio;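 note: 0% = untreated cells and 100% end not stated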)
In short: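 Luminescence ratio of Pmp22 promoter-driven green luciferase to EF-alpha-driven red luciferase, in engineered mouse MSC80 Schwann cells, served as read-out. Compounds were incubated 24h; untreated cells defined 0% Activity; curves were classified by r2, magnitude and activity.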

[8] = target: Ferritin light chain (Equus caballus) (UniProt P02791); assay: qHTS Validation Assay for Identification of Novel General Anesthetics (AID 2323); note: series mostly up to about 77 µM; % is set by controls: 0 for no effect and ±100 for the full control effect
Sequence of Ferritin light chain (Equus caballus) (P02791 2-175 limits assumed): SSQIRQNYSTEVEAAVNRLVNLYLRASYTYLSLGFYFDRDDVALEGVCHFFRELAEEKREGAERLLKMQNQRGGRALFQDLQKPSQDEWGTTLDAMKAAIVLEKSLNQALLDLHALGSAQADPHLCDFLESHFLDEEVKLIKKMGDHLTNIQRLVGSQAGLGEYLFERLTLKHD
In short: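 Fluorescence at 535 nm (excitation 380 nm) reported loss of 1-AMA binding to horse-spleen apoferritin (10 uM) in PBS with 50% saturated 1-aminoanthracene, after 10 min room-temperature incubation with compound; values from Hill fits of normalized response.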

[9] = target: ATP-dependent DNA helicase Q1 (Homo sapiens) (UniProt P46063); assay: qHTS Validation Assay for Inhibitors of RecQ-Like Dna Helicase 1 (RECQ1) (AID 2353);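 note: plate controls were DMSO vehicle for no effect and enzyme-free control for full effect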
Sequence of ATP-dependent DNA helicase Q1 (Homo sapiens) (P46063 whole entry, looked up): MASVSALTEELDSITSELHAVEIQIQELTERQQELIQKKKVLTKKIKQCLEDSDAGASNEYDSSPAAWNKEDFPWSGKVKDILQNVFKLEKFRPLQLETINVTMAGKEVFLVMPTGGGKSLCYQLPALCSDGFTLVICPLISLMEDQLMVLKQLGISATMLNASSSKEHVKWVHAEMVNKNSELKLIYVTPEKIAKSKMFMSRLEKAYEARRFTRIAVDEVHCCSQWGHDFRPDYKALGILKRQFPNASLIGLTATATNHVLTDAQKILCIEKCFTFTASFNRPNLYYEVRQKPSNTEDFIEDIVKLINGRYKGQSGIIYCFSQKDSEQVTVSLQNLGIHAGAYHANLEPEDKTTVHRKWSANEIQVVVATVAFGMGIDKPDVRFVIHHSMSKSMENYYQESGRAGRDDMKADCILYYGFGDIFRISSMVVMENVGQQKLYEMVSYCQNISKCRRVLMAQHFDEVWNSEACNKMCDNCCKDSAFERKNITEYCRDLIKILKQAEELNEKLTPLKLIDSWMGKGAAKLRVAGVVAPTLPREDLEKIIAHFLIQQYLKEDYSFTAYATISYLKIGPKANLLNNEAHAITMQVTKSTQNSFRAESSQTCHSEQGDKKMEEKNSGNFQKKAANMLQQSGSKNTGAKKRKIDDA
In short: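 50 nM RECQ1T1 preincubated 15 min with compound in Tris pH 8.0 buffer with MgCl2, DTT, Tween-20 and 2.5 ug/ml poly(dI-dC); started with 200 nM TAMRA/BHQ-2 forked duplex and 2 mM ATP. Unwinding read as fluorescence (525/598 nm), two reads 2 h apart.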

[10] = target: RecQ-like DNA helicase BLM (Homo sapiens) (UniProt P54132); assay: qHTS Validation Assay for Inhibitors of Bloom's syndrome helicase (BLM) (AID 2364); note: potency is the fitted concentration of half-maximal effect
In short: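 50 nM BLM preincubated 15 min at room temperature with compound in pH 8.0 Tris buffer containing 2.5 ug/ml poly(dI-dC); started with 200 nM TAMRA/BHQ-2 forked duplex and 2 mM ATP (final). Unwinding read as TAMRA fluorescence increase, two reads 2 h apart.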

[11] = Validation screen for small molecules that induce DNA re-replication in MCF 10A normal breast cells (AID 463097); note: 0% is about no effect; nearly all actives have a fitted effect of over 60% in size
In short: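 Image-based qHTS: normal breast cells are incubated with compound for 48 hr, stained with Hoechst, and scanned for total nuclear fluorescence. Compounds raising the fraction of nuclei with elevated DNA content count as re-replication inducers.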

[12] = target: Thyrotropin receptor (Homo sapiens) (UniProt P16473); assay: qHTS Assay for Antagonists of the Thyroid Stimulating Hormone Receptor (AID 488980); note: series mostly up to about 58 µM; 0% is about no effect
Sequence of Thyrotropin receptor (Homo sapiens) (P16473 whole entry, looked up): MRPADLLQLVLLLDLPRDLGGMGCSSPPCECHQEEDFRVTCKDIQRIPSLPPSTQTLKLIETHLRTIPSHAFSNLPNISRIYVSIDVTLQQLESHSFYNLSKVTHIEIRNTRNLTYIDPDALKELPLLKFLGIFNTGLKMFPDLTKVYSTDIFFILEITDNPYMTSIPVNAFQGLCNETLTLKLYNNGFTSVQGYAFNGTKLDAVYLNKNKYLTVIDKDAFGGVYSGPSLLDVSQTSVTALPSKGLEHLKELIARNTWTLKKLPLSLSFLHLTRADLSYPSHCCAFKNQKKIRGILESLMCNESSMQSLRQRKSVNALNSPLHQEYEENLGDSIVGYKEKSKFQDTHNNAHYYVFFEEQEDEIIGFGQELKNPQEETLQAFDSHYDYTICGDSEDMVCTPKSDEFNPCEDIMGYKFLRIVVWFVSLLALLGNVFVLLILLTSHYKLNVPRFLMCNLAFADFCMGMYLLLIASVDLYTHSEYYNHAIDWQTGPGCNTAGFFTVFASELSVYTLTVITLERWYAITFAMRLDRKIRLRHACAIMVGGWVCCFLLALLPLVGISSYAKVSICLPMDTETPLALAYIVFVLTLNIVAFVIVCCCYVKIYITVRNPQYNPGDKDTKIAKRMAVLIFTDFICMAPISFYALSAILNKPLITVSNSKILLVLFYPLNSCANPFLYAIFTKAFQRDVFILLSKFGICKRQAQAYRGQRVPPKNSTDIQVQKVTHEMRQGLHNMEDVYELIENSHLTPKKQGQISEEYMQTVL
In short: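 Readout is cAMP by HTRF competition between cellular cAMP and cAMP-d2 for a cryptate-labelled antibody. Antagonism was assessed in TSHR-transfected HEK293 cells stimulated with 4 nM TSH (EC80, final) in the presence of RO 20-1724.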

[13] = target: Galactokinase (Homo sapiens) (UniProt P51570); assay: qHTS Validation Assay for Inhibitors of Human Galactokinase (GALK) (AID 493189); note: 0% is about no effect
Sequence of Galactokinase (Homo sapiens) (P51570 whole entry, looked up): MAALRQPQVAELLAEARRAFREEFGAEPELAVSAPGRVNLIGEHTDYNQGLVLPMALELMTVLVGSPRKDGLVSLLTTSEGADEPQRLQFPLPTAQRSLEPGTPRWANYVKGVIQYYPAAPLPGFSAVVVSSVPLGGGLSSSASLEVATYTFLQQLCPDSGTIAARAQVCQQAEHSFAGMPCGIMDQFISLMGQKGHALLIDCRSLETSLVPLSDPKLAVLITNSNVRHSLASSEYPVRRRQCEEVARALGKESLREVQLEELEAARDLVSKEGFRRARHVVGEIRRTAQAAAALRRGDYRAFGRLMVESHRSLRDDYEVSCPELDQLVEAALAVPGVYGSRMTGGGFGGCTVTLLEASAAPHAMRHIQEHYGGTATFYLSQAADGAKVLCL
In short: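 5 nM GALK / 100 uM galactose / 35 uM ATP, 20 mM HEPES pH8.0, 5 mM MgCl2, 60 mM NaCl, 1 mM DTT, 0.01% BSA (final). RT 1 h; Kinase-Glo Plus luminescence.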

[14] = Validation screen for small molecules that induce DNA re-replication in SW480 colon adenocarcinoma cells (AID 504364); note: 0% is about no effect
In short: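 Cells are treated 48 hr with test compound, stained 40 min with Hoechst at 37 C, and scanned for nuclear fluorescence; compounds inducing re-replication increase nuclei with elevated intensity.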

[15] = target: Rap guanine nucleotide exchange factor 3 (Homo sapiens) (UniProt O95398); assay: Counterscreen qHTS for antagonist of cAMP-regulated guanine nucleotide exchange factor 3 (EPAC1) (AID 1645888);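 note: fluorescence loss as bound BODIPY-GDP is released from Rap1B; % of control where 0% means no effect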
Sequence of Rap guanine nucleotide exchange factor 3 (Homo sapiens) (O95398 whole entry, looked up): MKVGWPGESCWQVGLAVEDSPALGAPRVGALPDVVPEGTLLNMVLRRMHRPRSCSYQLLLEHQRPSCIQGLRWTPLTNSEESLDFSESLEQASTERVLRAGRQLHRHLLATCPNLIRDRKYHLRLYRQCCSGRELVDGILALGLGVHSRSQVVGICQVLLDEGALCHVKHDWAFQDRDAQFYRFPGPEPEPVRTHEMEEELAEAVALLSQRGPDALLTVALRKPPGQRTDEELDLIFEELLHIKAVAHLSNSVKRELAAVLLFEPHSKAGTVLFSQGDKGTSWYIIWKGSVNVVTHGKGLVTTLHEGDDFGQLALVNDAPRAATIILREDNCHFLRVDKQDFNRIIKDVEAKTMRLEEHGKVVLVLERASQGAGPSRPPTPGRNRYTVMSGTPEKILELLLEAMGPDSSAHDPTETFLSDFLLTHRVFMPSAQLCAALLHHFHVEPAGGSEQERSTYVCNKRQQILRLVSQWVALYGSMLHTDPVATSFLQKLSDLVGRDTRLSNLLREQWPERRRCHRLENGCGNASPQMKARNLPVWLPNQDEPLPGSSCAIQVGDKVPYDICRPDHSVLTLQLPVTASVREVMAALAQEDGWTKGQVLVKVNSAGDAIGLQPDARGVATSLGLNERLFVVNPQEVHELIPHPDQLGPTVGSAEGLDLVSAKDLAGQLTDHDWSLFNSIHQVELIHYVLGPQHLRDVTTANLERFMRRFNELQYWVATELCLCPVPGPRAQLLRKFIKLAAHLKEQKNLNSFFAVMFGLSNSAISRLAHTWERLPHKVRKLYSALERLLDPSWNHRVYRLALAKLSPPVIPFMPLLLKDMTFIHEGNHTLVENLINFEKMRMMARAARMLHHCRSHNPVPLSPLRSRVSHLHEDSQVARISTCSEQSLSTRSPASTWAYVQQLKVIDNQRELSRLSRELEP
In short: (§1)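 Rap1B–BODIPY-GDP (250 nM) with 50 uM GDP; compounds pin-transferred to 9.74 nM–152 uM final (activator) or from 7.32 nM upwards (inhibitor). Fluorescence Ex/Em 480/540 nm read at 5 and 30 min, then after adding cAMP or buffer, at room temperature.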

[16] = target: Endonuclease 4 (Escherichia coli (strain K12)) (UniProt P0A6C1); assay: Counterscreen for APE1 Inhibitors: qHTS Validation Assay for Inhibitors of Endonuclease IV (AID 1708); note: % is set by controls: 0 for no effect and ±100 for the full control effect
In short: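 Cleavage of a quenched abasic-site DNA duplex (50 nM, 5'-TAMRA, 3'-BHQ-2) by 2 nM enzyme is followed as fluorescence increase. Compounds are preincubated with enzyme 15 min at room temperature before substrate addition.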

[17] = target: M-phase phosphoprotein 8 (Homo sapiens) (UniProt Q99549); assay: qHTS Validation Assay for Inhibitors for MPP8 Chromodomain Interactions with Methylated Histone Tails (AID 488949); note: nearly all actives have a fitted effect of over 55% in size; note: potency is the fitted concentration of half-maximal effect
Sequence of M-phase phosphoprotein 8 (Homo sapiens) (Q99549 whole entry, looked up): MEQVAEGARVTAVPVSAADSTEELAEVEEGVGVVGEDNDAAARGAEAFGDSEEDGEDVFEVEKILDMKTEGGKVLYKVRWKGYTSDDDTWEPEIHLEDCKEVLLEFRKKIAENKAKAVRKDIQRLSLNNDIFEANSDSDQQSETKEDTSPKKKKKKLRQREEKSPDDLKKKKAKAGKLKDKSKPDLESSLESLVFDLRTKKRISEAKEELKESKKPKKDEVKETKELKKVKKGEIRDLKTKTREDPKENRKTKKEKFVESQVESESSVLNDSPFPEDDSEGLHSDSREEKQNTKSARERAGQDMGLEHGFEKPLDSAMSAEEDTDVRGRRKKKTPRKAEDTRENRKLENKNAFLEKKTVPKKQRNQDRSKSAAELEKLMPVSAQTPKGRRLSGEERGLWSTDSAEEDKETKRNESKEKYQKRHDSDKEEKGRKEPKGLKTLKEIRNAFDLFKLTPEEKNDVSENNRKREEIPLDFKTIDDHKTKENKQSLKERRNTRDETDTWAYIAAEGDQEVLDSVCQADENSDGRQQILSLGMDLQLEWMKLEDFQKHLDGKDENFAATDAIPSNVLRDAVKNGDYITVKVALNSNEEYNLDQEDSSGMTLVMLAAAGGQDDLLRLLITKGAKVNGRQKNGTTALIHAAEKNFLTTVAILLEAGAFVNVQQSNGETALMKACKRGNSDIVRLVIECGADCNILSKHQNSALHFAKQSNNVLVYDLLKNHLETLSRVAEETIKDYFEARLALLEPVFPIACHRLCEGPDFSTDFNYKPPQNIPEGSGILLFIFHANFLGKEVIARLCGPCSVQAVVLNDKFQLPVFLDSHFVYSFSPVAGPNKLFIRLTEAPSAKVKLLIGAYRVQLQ
In short: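 50 nM MPP8 + 50 nM b-H3K9me3 peptide, PBS pH 7.4/0.01% Tween-20, 30 min RT; + cpd 30 min RT; + AlphaScreen donor/Ni-chelate acceptor beads 10 ug/mL final, 30 min dark; luminescence read.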

[18] = target: Transient receptor potential cation channel subfamily V member 1 (Homo sapiens) (UniProt Q8NER1); assay: HTS Assay for Compounds that Act as Enhancers of the Vanilloid Receptor 1 (AID 488979); note: 0% is about no effect
Sequence of Transient receptor potential cation channel subfamily V member 1 (Homo sapiens) (Q8NER1 whole entry, looked up): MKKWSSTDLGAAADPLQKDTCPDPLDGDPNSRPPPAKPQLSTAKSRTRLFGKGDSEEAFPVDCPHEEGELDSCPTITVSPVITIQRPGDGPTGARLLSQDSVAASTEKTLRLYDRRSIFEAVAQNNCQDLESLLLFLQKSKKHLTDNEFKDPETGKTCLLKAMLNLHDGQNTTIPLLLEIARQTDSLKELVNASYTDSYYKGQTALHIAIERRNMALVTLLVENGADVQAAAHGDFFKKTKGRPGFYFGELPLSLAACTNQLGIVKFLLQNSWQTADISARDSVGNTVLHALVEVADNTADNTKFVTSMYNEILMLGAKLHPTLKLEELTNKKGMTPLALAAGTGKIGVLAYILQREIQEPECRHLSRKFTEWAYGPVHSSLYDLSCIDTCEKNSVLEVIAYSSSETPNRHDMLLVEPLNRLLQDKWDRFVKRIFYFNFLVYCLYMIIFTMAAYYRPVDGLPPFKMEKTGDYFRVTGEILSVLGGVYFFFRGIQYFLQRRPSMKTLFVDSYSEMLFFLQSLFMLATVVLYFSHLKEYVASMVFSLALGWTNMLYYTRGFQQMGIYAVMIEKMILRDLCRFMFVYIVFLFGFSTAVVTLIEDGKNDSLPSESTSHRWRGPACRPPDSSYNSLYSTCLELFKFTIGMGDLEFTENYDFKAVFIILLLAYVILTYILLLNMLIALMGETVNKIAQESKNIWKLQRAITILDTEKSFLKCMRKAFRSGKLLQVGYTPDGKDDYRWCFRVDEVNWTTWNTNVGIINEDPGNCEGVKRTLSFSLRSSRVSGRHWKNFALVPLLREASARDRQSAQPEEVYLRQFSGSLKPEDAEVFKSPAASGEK
In short: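 TRPV1 cells loaded with Fluo-8 calcium dye; compound added and Ca2+ signal (ex 480/em 520 nm) followed 3 min, then capsaicin at EC20 added and read 2 more min to detect enhancement.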

[19] = target: Thyrotropin-releasing hormone receptor (Homo sapiens) (UniProt P34981); assay: qHTS for Small Molecule Agonists and Allosteric Enhancers of Human TRH Receptor: Validation Screen for Agonists (AID 493127;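 active = calcium activation more than 3 SD above the typical response in the agonist read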;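 note: intracellular calcium rise by fluo-8 fluorescence before TRH EC20 addition; 0% is about no effect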); conditions: TRH receptor agonist cell assay; at 2 µM; stronger effect = higher value
In short: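 Gq-coupled calcium mobilization in TRHR cells after compound addition, monitored kinetically with fluo-8 dye on an FDSS reader.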

[20] = target: Rap guanine nucleotide exchange factor 3 (Homo sapiens) (UniProt O95398); assay: Counterscreen qHTS for agonist of cAMP-regulated guanine nucleotide exchange factor 3 (EPAC1) (AID 1645889); note: potency is the fitted concentration of half-maximal effect; nearly all actives have a fitted effect of over 40% in size
In short: as §1

[21] = qHTS for differential inhibitors of proliferation of Plasmodium falciparum line D10 (AID 1877);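 note: potency is the fitted concentration of half-maximal effect; parasites grown with compound for 72 h before DNA staining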
[22] = qHTS for differential inhibitors of proliferation of Plasmodium falciparum line HB3 (AID 1886); conditions: Potency: Plasmodium falciparum HB3 proliferation inhibition;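 note: potency is the fitted concentration of half-maximal effect; parasites grown with compound for 72 h before SYBR Green readout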
[23] = Quantitative high throughput screen for delayed death inhibitors of the malarial parasite plastid, 96 hour incubation (AID 488745);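 note: luciferase-expressing P. falciparum in erythrocytes at 2% hematocrit and 0.1% parasitemia; series mostly up to about 29 µM; % is set by controls: 0 for no effect and ±100 for the full control effect; nearly all actives have a fitted effect of over 70% in size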
In short: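 Growth of reporter-bearing P. falciparum in red cells is measured after 96 h with compound, covering two erythrocytic cycles. Luminescence from the integrated luciferase serves as the growth signal.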

[24] = Quantitative high throughput screen for delayed death inhibitors of the malarial parasite plastid, 48 hour incubation (AID 488752); note: potency is the fitted concentration of half-maximal effect; nearly all actives have a fitted effect of over 65% in size
In short: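 One parasite generation (48 h, 37 C, 5% CO2) of luciferase-reporter P. falciparum in erythrocytes is run with test compound; decreased luminescence indicates inhibited growth.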

CN1CCN(CC/C=C2/c3ccccc3Sc3ccc(S(=O)(=O)N(C)C)cc32)CC1
active: Potency [3] 7.08 µM | Potency [4] 11.2 µM | Potency [5] 10 µM | Potency [6] 5.01 µM
inactive: Potency [1] | outcome [2] | outcome [7] | outcome [8] | outcome [9] | Potency [10] | Potency [11] | outcome [12] | outcome [13] | Potency [14]

CCOC(=O)C1CN(S(=O)(=O)c2ccc(C)cc2)c2ccccc2O1 (configuration not stated)
inactive: Potency [15]

N#CC(Cc1ccc(O)c(O)c1)C(=O)N1CCc2ccccc21 (configuration not stated)
inactive: Potency [1] | outcome [2] | Potency [16] | outcome [9] | Potency [11] | outcome [18] | outcome [12] | activation [19] 3.94% | outcome [13]
active: Potency [4] 7.08 µM | Potency [5] 3.55 µM | Potency [6] 3.55 µM | Potency [10] 25.1 µM | Potency [17] 17.8 µM

CCOC(=O)c1sc(NC(=O)CN2C(=O)NC3(CC(C)CC(C)(C)C3)C2=O)cc1C (configuration not stated)
active: Potency [20] 89.1 µM

Oc1ccccc1Cc1c(O)ccc2ccccc12
inactive: Potency [15]

CC(=O)O[C@]1(C(C)=O)CC[C@H]2C3C=C(Cl)C4=CC(=O)[C@@H]5C[C@H]5[C@]4(C)C3CC[C@@]21C (some centres not stated)
active: Potency [3] 12.6 µM | Potency [4] 10 µM | Potency [5] 8.91 µM | Potency [21] 14.1 µM | Potency [6] 8.91 µM | Potency [22] 12.6 µM | Potency [24] 9.28 µM
inactive: Potency [1] | Potency [16] | outcome [9] | Potency [23] | Potency [17] | outcome [18] | outcome [12] | outcome [13] | Potency [14]
